Records with an inconclusive call do not appear. Activity calls are given as the source filed them. The calls were made as follows: active = hit-call score of the fitted dose curve at least 0.9, where 1 is the maximum; inconclusive = response in the unintended direction; inactive = score below 0.9.
Assays:
[1] = molecular target: human Adenosine A2a Receptor (AdoRA2a), ADORA2A (gene 135) (UniProt P29274); test: NVS_GPCR_hAdoRA2a: NovaScreen (NVS) G Protein-Coupled Receptor Assay for human Adenosine A2a Receptor (AdoRA2a) (AID 2283256)
Chain of human Adenosine A2a Receptor (AdoRA2a), ADORA2A (gene 135) (P29274 whole entry, looked up): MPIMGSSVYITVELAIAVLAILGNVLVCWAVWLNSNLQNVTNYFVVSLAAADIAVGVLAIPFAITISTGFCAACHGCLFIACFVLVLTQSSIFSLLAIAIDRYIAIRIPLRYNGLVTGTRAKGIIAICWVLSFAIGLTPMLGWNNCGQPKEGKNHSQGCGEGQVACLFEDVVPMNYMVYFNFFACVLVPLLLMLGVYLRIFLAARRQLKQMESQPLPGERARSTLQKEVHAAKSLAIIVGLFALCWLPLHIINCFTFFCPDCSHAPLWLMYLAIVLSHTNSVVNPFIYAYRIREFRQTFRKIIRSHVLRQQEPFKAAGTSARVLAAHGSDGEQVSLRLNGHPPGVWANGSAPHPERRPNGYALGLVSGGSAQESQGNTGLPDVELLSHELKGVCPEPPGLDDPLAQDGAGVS
In short: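 Compounds screened in duplicate at 25 uM, with actives followed up in concentration series, for displacement of a radioligand from HEK293-derived receptor protein. Bound counts read by filter scintillation at 1.5 hours, DMSO as baseline.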

[2] = molecular target: human Serotonin, 5-Hydroxytryptamine Receptor 2A (5HT2A), HTR2A (gene 3356) (UniProt P28223); test: NVS_GPCR_h5HT2A: NovaScreen (NVS) G Protein-Coupled Receptor Assay for human Serotonin, 5-Hydroxytryptamine Receptor 2A (5HT2A) (AID 2283249)
Chain of human Serotonin, 5-Hydroxytryptamine Receptor 2A (5HT2A), HTR2A (gene 3356) (P28223 whole entry, looked up): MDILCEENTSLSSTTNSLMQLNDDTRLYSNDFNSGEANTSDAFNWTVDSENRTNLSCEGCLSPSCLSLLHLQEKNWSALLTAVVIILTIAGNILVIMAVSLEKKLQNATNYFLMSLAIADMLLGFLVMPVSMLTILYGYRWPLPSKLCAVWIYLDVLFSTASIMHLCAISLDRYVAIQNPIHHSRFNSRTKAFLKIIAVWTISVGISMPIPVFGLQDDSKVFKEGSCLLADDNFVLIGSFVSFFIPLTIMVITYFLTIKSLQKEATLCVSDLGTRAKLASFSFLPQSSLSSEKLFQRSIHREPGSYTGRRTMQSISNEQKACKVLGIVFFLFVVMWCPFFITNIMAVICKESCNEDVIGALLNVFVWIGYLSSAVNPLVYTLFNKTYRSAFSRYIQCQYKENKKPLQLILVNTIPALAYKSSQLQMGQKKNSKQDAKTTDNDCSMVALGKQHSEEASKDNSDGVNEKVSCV
In short: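 Radioligand displacement on human cortex tissue extract, counted by filtration and scintillation 1.5 h post-dosing. Initial single-concentration screen at 25 uM in duplicate, concentration series in follow-up; DMSO as baseline.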

[3] = test system: guinea pig Muscarinic, Peripheral (Mperiperal) Receptor, Non-selective Binding, gene 100379235; test: NVS_GPCR_gMPeripheral_NonSelective: NovaScreen (NVS) G Protein-Coupled Receptor Assay for guinea pig Muscarinic, Peripheral (Mperiperal) Receptor, Non-selective Binding (AID 2283250)
In short: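 Screened in duplicate at 25 uM, hits retested in concentration series to 50 uM max, using bladder membrane radioligand displacement from guinea pig. Filtration and scintillation counting 1 h post-dose, fitted relative to DMSO.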

[4] = molecular target: human Serotonin, 5-Hydroxytryptamine Receptor 5A (5HT5A), HTR5A (gene 3361) (UniProt P47898); test: NVS_GPCR_h5HT5A: NovaScreen (NVS) G Protein-Coupled Receptor Assay for human Serotonin, 5-Hydroxytryptamine Receptor 5A (5HT5A) (AID 2283251)
Chain of human Serotonin, 5-Hydroxytryptamine Receptor 5A (5HT5A), HTR5A (gene 3361) (P47898 whole entry, looked up): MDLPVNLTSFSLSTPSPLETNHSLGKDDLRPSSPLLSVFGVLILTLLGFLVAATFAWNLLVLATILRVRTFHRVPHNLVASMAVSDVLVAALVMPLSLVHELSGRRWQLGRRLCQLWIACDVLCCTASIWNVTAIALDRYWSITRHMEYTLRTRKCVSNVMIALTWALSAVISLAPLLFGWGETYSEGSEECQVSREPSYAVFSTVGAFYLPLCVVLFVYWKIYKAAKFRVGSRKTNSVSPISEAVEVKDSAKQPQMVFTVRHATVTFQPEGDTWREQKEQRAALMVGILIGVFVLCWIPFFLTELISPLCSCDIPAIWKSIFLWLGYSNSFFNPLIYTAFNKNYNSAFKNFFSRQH
In short: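 Membranes from HEK293 cells, radioligand binding read by filtration and scintillation after 1 h. Single-concentration duplicate testing at 25 uM, then concentration-response for actives; positive-direction fitting relative to DMSO.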

[5] = molecular target: human Serotonin, 5-Hydroxytryptamine Receptor 6 (5HT6), HTR6 (gene 3362) (UniProt P50406); test: NVS_GPCR_h5HT6: NovaScreen (NVS) G Protein-Coupled Receptor Assay for human Serotonin, 5-Hydroxytryptamine Receptor 6 (5HT6) (AID 2283253)
Chain of human Serotonin, 5-Hydroxytryptamine Receptor 6 (5HT6), HTR6 (gene 3362) (P50406 whole entry, looked up): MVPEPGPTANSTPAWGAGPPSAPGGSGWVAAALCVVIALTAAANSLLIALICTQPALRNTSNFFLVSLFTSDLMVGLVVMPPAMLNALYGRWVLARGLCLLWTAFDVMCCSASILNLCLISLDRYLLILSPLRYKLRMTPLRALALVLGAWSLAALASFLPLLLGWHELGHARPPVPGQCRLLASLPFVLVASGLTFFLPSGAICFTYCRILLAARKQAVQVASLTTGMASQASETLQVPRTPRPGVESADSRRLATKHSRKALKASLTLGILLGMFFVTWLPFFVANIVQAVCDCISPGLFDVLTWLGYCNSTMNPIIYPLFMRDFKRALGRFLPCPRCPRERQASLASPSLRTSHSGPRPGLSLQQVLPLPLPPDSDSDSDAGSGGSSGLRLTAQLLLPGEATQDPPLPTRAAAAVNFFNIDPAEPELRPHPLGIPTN
In short: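 Filter scintillation counting of radioligand displacement from HEK293-expressed 5HT6, 1 hour post-dose, with loss of signal relative to DMSO. Single 25 uM duplicates first, with concentration series for confirmation.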

[6] = molecular target: human Serotonin, 5-Hydroxytryptamine Receptor 7 (5HT7), HTR7 (gene 3363) (UniProt P34969); test: NVS_GPCR_h5HT7: NovaScreen (NVS) G Protein-Coupled Receptor Assay for human Serotonin, 5-Hydroxytryptamine Receptor 7 (5HT7) (AID 2283255);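 also: hits reduce specific radioligand binding relative to DMSO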
Chain of human Serotonin, 5-Hydroxytryptamine Receptor 7 (5HT7), HTR7 (gene 3363) (P34969 whole entry, looked up): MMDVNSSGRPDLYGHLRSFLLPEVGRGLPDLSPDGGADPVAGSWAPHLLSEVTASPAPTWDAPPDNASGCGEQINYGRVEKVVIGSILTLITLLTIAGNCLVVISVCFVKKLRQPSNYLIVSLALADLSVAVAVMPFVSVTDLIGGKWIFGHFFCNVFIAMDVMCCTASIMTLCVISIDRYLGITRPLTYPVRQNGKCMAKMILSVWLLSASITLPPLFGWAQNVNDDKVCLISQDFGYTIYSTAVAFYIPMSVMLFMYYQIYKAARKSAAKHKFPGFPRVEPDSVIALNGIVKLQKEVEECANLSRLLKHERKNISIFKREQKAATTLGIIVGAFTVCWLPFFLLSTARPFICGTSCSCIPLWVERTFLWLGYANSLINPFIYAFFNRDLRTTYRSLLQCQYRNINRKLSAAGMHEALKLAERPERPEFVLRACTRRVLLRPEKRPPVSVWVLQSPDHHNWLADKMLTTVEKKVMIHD
In short: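 Filter-bound radioactivity counted after 1 h, with loss of specific radioligand binding fitted against DMSO. Membrane protein came from CHO cells expressing human 5HT7. Chemicals were tested first at 25 uM in duplicate, then in concentration series if active.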

[7] = molecular target: human Adrenergic, Alpha 2A Receptor (Adra2A), ADRA2A (gene 150) (UniProt P08913); test: NVS_GPCR_hAdra2A: NovaScreen (NVS) G Protein-Coupled Receptor Assay for human Adrenergic, Alpha 2A Receptor (Adra2A) (AID 2283257)
Chain of human Adrenergic, Alpha 2A Receptor (Adra2A), ADRA2A (gene 150) (P08913 whole entry, looked up): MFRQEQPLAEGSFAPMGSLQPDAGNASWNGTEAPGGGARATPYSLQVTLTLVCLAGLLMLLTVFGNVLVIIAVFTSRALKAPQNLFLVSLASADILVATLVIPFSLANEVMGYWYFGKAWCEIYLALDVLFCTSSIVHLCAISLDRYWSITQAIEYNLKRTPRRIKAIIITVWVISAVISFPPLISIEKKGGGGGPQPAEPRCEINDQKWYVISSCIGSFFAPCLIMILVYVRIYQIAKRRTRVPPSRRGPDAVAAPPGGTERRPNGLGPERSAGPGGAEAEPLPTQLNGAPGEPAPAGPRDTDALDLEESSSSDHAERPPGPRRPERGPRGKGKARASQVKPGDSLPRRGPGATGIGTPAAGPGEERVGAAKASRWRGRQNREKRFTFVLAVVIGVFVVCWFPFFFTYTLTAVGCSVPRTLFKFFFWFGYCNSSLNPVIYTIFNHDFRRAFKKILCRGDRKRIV
Procedure: NVS_GPCR_hAdra2A is a biochemical, single-readout assay that uses extracted gene-proteins from HT29 in a cell-free assay. Measurements were taken 1 hour after chemical dosing in a 48-well plate.NVS_GPCR_hAdra2A is one of one assay component(s) measured or calculated from the NVS_GPCR_hAdra2A assay. It is designed to make measurements of radioligand binding, a form of binding reporter, as detected with scintillation counting signals by Filter-based radiodetection technology.Data from the assay component NVS_GPCR_hAdra2A was analyzed into 1 assay endpoint. This assay endpoint, NVS_GPCR_hAdra2A, was analyzed in the positive analysis fitting direction relative to DMSO as the negative control and baseline of activity. Using a type of binding reporter, loss-of-signal activity can be used to understand changes in the binding as they relate to the gene ADRA2A. Furthermore, this assay endpoint can be referred to as a primary readout, because the performed assay has only produced 1 assay endpoint. To generalize the intended target to other relatable targets, this assay endpoint is annotated to the gpcr intended target family, where the subfamily is rhodopsin-like receptor.
Binding assays used specific radioligands (tritiated, iodinated) with non-radioactive competitive displacement ligands in agonist or antagonist protocols (as indicated) and various reference compounds and inhibitors to titrate specific binding to receptors and transporters. Most enzyme assays (CYPs, kinases, phosphatases, proteases, HDACs) used recombinant protein and specific substrates (fluorescence mostly, some colorimetric and radioactive) and inhibitors, followed by a biochemical separation of substrate and product. All assays for the biochemical HTS were initially run in duplicate at a single concentration (10 uM for CYP450 assays and 25 uM for all others). […] Each assay was run with positive and negative controls, and concurrent controls on every plate. […]

[8] = molecular target: human Adenosine A1 Receptor (AdoRA1), ADORA1 (gene 134) (UniProt P30542); test: NVS_GPCR_hAdoRA1: NovaScreen (NVS) G Protein-Coupled Receptor Assay for human Adenosine A1 Receptor (AdoRA1) (AID 2283254)
Chain of human Adenosine A1 Receptor (AdoRA1), ADORA1 (gene 134) (P30542 whole entry, looked up): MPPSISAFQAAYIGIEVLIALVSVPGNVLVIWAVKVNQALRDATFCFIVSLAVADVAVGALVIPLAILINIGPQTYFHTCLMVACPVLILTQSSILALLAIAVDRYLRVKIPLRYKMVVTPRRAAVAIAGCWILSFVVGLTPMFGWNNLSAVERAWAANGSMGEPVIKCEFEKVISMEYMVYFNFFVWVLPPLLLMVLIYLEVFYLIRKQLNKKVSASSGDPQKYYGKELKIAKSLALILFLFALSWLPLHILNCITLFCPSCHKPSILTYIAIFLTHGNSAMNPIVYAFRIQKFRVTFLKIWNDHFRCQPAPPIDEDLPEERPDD
In short: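 Hum. cortical membranes + radioligand, cmpd 1 h; filtration, scintillation count. Readout = decrease vs DMSO. Primary 25 uM dup; hits → conc. series.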

[9] = molecular target: guinea pig Opioid, Kappa 1 Receptor (OpiateK), OPRK1 (gene 100135587) (UniProt P41144); test: NVS_GPCR_gOpiateK: NovaScreen (NVS) G Protein-Coupled Receptor Assay for guinea pig Opioid, Kappa 1 Receptor (OpiateK) (AID 2283252);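 also: active means reduced radioligand binding relative to DMSO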
Chain of guinea pig Opioid, Kappa 1 Receptor (OpiateK), OPRK1 (gene 100135587) (P41144 whole entry, looked up): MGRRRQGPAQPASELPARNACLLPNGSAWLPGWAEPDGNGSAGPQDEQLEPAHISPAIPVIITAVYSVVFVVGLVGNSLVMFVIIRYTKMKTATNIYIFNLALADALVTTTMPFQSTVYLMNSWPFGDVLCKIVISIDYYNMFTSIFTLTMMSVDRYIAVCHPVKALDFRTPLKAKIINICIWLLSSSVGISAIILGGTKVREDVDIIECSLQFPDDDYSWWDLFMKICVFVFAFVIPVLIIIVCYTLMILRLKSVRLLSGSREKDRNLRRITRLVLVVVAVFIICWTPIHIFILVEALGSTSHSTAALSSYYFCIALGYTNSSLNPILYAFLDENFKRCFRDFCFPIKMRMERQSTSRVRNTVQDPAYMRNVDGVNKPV
In short: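 Radioligand binding to kappa opioid receptor in guinea pig cerebellar membranes, read by filtration and scintillation at 2 h. Compounds first tested in duplicate at 25 uM, then actives in concentration series; signal loss fitted against DMSO.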

[10] = molecular target: guinea pig Leukotriene D4 Receptor (LTD4), CYSLTR1 (gene 100135514) (UniProt Q2NNR5); test: NVS_GPCR_gLTD4: NovaScreen (NVS) G Protein-Coupled Receptor Assay for guinea pig Leukotriene D4 Receptor (LTD4) (AID 2283248)
Chain of guinea pig Leukotriene D4 Receptor (LTD4), CYSLTR1 (gene 100135514) (Q2NNR5 whole entry, looked up): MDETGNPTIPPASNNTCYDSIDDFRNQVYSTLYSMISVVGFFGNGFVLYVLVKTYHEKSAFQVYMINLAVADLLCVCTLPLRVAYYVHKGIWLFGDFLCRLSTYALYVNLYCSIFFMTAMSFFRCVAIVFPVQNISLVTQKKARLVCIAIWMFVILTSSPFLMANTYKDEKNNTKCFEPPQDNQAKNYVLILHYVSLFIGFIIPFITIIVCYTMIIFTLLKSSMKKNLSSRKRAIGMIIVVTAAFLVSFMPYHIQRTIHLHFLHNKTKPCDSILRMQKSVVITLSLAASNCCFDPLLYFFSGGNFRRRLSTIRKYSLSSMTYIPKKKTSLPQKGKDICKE
In short: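 Guinea pig lung membrane preparation; bound radioligand measured by filter scintillation after 1 h, loss of signal versus DMSO marking displacement. Compounds tested at 25 uM in duplicate, hits retested to max 50 uM.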

Nc1ccccc1N
AC50 [1]: 0.975 µM (active)

NC(=O)Cn1c(=O)cc(CCN2CCN(c3nccc4sccc34)CC2)c2ccc(F)cc21
AC50 [2]: 0.00229 µM (active) | outcome [3]: inactive | AC50 [4]: 0.834 µM (active) | AC50 [5]: 0.214 µM (active) | AC50 [6]: 0.0155 µM (active) | AC50 [7]: 2.03 µM (active)

Oc1ccc2c(c1)OC[C@@H](N1CCC(O)(c3ccc(F)cc3)CC1)[C@H]2O
outcome [2]: inactive | outcome [5]: inactive | outcome [8]: inactive | outcome [7]: inactive

C=CCOC(=O)c1ccccc1C(=O)OCC=C
outcome [8]: inactive

CNCc1cc(F)ccc1Oc1ccc(Cl)c(Cl)c1
AC50 [3]: 25 µM (active) | AC50 [9]: 12.7 µM (active)

CCCCC(CC)COC(=O)CC(C(=O)OCC(CC)CCCC)S(=O)(=O)O (stereo not drawn)
AC50 [10]: 16.1 µM (active) | outcome [2]: inactive | AC50 [3]: 25 µM (active) | AC50 [4]: 7.45 µM (active) | AC50 [5]: 36.6 µM (active) | AC50 [8]: 20.7 µM (active) | AC50 [6]: 6.08 µM (active) | AC50 [1]: 25 µM (active) | outcome [7]: inactive

O=c1c(O)c(-c2ccc(O)c(O)c2)oc2cc(O)cc(O)c12
outcome [8]: inactive | AC50 [1]: 11.8 µM (active)

Nc1ccc(S(=O)(=O)c2ccc(N)cc2)cc1
AC50 [5]: 1.2 µM (active)

NS(=O)(=O)c1cc2c(cc1Cl)NCNS2(=O)=O
outcome [5]: inactive

CN1CCN(Cc2cc(-c3ccc4[nH]c(=O)oc4c3)co2)[C@@H](c2ccc(F)cc2)C1
outcome [3]: inactive | AC50 [4]: 9.14 µM (active) | outcome [9]: inactive | AC50 [5]: 2.5 µM (active) | AC50 [6]: 15.6 µM (active)

CC(C)c1ccc(C(=O)N=C(N)N)cc1S(C)(=O)=O
AC50 [6]: 8.17 µM (active)

CCOc1ccc2c(c1)C(C)=CC(C)(C)N2
outcome [1]: inactive

CCOC(=O)CCC(=O)OCC
outcome [3]: inactive | outcome [8]: inactive | outcome [6]: inactive | outcome [1]: inactive

— PubChem BioAssay (EPA / NIEHS)
